Over roughly 8,300 sequences, “log2 fold change of degron read counts, EGFP-low vs EGFP+ sorted cells (limma voom), compound-induced degradation” has its median near -1.1; the highest 2% begin near 3.2. The sample holds the highest values, similar sequences and a random draw of the others, so the mix is not that of the screen.
T1: CRBN, Q96SW2
T1 chain: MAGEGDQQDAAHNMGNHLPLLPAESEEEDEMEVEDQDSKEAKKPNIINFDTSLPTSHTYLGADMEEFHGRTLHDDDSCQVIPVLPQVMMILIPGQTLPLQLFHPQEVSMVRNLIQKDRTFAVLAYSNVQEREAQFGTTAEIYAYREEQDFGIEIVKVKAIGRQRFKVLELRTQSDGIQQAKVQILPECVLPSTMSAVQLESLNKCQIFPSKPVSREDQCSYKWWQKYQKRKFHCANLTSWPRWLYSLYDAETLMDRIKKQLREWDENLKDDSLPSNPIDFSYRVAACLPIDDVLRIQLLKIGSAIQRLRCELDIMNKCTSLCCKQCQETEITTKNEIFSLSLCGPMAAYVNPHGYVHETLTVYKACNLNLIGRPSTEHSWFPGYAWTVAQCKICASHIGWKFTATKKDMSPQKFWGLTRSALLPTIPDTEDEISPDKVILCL


Molecular target: T1, CRBN, Q96SW2
Assay: log2 fold change of degron read counts, EGFP-low vs EGFP+ sorted cells (limma voom), compound-induced degradation; higher = more compound-induced degradation of the degron-EGFP fusion; degrons are variants of IKZF1/3 zinc finger 2; compound dose not given here
Conditions: Jurkat, 18 h
[1] = compound: compound 19 (5-tert-butyl-thalidomide)
[2] = compound: compound 22 (5-morpholino-thalidomide)
[3] = compound: compound 33 (diphenyl IMiD analogue)
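Further: pooled lentiviral library of zinc finger degron-EGFP fusions in mCherry-positive Jurkat cells, FACS-sorted after compound exposure, with degron abundance counted by next-generation sequencing.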

| Sequence | log2 fold change of degron read counts [1] | log2 fold change of degron read counts [2] | log2 fold change of degron read counts [3] | log2 fold change of degron read counts (compound: thalidomide) |
| --- | --- | --- | --- | --- |
| FVCPVCGAQFTQKGNLLRHIKL [46F_47V_49P_50V_52G_53A_54Q_55F_67L_, Q9UKT9] | -0.526 | 2.62 | 2.83 | 2.98 |
| FWCPQCGAQFTQKGNLLRHIKL [46F_47W_49P_50Q_52G_53A_54Q_55F_67L_, Q9UKT9] | 0.804 | 3.54 | 1.31 | 0.158 |
| FYCPVCGAQFTQKGNLLRHIKL [46F_47Y_49P_50V_52G_53A_54Q_55F_67L_, Q9UKT9] | 2.88 | 3.65 | 2.38 | 1.69 |
| FRCPQCGARFTQKGNLLRHIKL [46F_47R_49P_50Q_52G_53A_54R_55F_67L_, Q9UKT9] | -2.3 | -2.09 | -1.12 | -1.27 |
| FLCPQCGAKFTQKGNLLRHIKL [46F_47L_49P_50Q_52G_53A_54K_55F_67L_, Q9UKT9] | -2.44 | -2.82 | -1.39 | -0.831 |
| FKCEVCGAQFTQKGNLLRHIKL [46F_47K_49E_50V_52G_53A_54Q_55F_67L_, Q9UKT9] | -0.0625 | -2.24 | -2.07 | -0.411 |
| FFCEICGRAFTQKGNLLRHIKL [46F_47F_49E_50I_52G_53R_54A_55F_67L_, Q9UKT9] | 0.601 | -0.248 | 0.402 | -1.11 |
| FKCEICGHPFTQKGNLLRHIKL [46F_47K_49E_50I_52G_53H_54P_55F_67L_, Q9UKT9] | -2.59 | -2.5 | -2.61 | -0.946 |
| FKCPICGRFFTQKGNLLRHIKL [46F_47K_49P_50I_52G_53R_54F_55F_67L_, Q9UKT9] | -1.81 | -1.89 | -2.21 | -1.32 |
| FRCDICGANFTQKGNLLRHIKL [46F_47R_49D_50I_52G_53A_54N_55F_67L_, Q9UKT9] | -1.48 | -1.55 | 0.418 | -0.326 |
| FDCNVCGAYFTQKGNLLRHIKL [46F_47D_49N_50V_52G_53A_54Y_55F_67L_, Q9UKT9] | -1.56 | -2.08 | -0.374 | -0.686 |
| FICSVCGHEFTQKGNLLRHIKL [46F_47I_49S_50V_52G_53H_54E_55F_67L_, Q9UKT9] | -3.46 | -3.92 | -3.21 | -3.41 |
| FQCPVCGAQFTQKGNLLRHIKL [46F_47Q_49P_50V_52G_53A_54Q_55F_67L_, Q9UKT9] | 0.712 | 2.48 | 2.51 | 3.59 |
| FNCPVCGAQFTQKGNLLRHIKL [46F_47N_49P_50V_52G_53A_54Q_55F_67L_, Q9UKT9] | 2.01 | 1.68 | 0.869 | 0.953 |
| FHCPVCGAQFTQKGNLLRHIKL [46F_47H_49P_50V_52G_53A_54Q_55F_67L_, Q9UKT9] | 1.78 | 2.55 | 2.19 | 1.13 |
| FGCPVCGAQFTQKGNLLRHIKL [46F_47G_49P_50V_52G_53A_54Q_55F_67L_, Q9UKT9] | 3.8 | 2.65 | 1.73 | 1.07 |
| FDCPVCGAQFTQKGNLLRHIKL [46F_47D_49P_50V_52G_53A_54Q_55F_67L_, Q9UKT9] | 1.44 | 0.833 | 1.04 | 2.23 |
| FICPVCGAQFTQKGNLLRHIKL [46F_47I_49P_50V_52G_53A_54Q_55F_67L_, Q9UKT9] | -0.745 | 2.74 | 2.89 | 2.73 |
| FLCDVCGALFTQKGNLLRHIKL [46F_47L_49D_50V_52G_53A_54L_55F_67L_, Q9UKT9] | -2.27 | -2.28 | -1.03 | -1.23 |
| FNCPVCGAVFTQKGNLLRHIKL [46F_47N_49P_50V_52G_53A_54V_55F_67L_, Q9UKT9] | 0.592 | 0.118 | 0.729 | 0.198 |

From the supplement of paper PMC12645437, “Orthogonal IMiD-Degron Pairs Induce Selective Protein Degradation in Cells” (ACS Chemical Biology, 2025)
